Data taken from PubChem BioAssay AID1619 (SRMLSC, 2009).
In all, about 220,000 compounds went through this assay and about 830 (0.38%) were called active.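 How the source made its calls: active means compound inhibiting the enzyme by more than half at any dose during confirmatory dose-response retesting; inconclusive means strong single-dose inhibitors picked by rank but not retested; inactive means the rest.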 Only a sample is shown. Results with a measured potency or affinity are listed apart.

Molecular target: Leucine aminopeptidase (Plasmodium falciparum (isolate 3D7)) (UniProt Q8IL11)
Assay: P. falciparum M17LAP inhibitors, primary screen, biochemical, fluorogenic H-Leu-NHMec substrate, 1536-well (AID 1619);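 further: plate controls were full reaction with DMSO carrier for no effect and no enzyme background for full effect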
Settings: recombinant M17LAP, H-Leu-NHMec fluorogenic kinetic assay; at 30 µM; active compounds read high

Chain of Leucine aminopeptidase (Plasmodium falciparum (isolate 3D7)) (Q8IL11 whole entry, looked up): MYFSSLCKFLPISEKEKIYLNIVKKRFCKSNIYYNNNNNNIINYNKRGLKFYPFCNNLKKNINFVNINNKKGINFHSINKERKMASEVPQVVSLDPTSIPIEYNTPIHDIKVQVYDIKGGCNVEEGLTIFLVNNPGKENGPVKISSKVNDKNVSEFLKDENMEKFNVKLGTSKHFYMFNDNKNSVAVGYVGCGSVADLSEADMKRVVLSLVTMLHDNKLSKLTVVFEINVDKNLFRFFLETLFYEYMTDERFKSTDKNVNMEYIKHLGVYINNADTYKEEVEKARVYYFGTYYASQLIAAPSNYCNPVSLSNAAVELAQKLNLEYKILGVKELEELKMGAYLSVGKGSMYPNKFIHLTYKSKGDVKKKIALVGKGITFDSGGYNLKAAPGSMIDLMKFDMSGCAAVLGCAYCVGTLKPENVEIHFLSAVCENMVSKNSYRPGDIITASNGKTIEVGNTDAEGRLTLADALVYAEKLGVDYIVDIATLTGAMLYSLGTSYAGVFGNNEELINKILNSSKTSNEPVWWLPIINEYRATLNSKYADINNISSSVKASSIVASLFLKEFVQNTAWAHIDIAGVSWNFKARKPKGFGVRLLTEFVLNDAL

inhibition, inactive:
CCOc1ccc(OCC)c(NC(=O)C2CCCN(S(=O)(=O)c3c(C)noc3C)C2)c1 (centres undefined) 3.89%
COc1ccc(OC)c(N/C=C2/CCCCC2=O)c1 5.47%
CC(=O)COc1ncn(-c2ccccc2)n1 42.4%
NC(=O)COc1ncn(-c2ccccc2)n1 1.05%
CCCCC(=O)Nc1nnc(-c2ccc(OC)cc2)s1 4.4%
O=C(CN1C(=O)NC2(CCCC2)C1=O)OCc1cc(=O)n2cc(Br)ccc2n1 -0.9%
O=C1CCCCN1CCc1c[nH]c2ccccc12 15.4%
COc1ccc(-n2nc3c(N)n[nH]c3cc2=O)cc1 -0.44%
COc1ccc(N2CCN(c3n[nH]c(N)n3)CC2)cc1 0.79%
O=C(CC12CC3CC(CC(C3)C1)C2)NC(=S)NCc1ccccc1 -4.21%
Cc1cccnc1CN1CCN(C(=O)c2cc(COc3ccc4ncccc4c3)on2)CC1 0.97%
Cc1ccccc1NC(=O)c1cnc2ccccn2c1=O 2.31%
O=C(Nc1cccc(C(F)(F)F)c1)c1cccnc1 -1.75%
Cn1ncc(N)c1C(=O)Nc1cccc(C(F)(F)F)c1 1.2%
CSc1nc2nc3c(cc2c(=O)n1-c1ccc(C)cc1)COC(C)(C)C3 3.67%
CCc1ccc(CN(C)C(=O)CCc2nnc(Cc3cccc(C)c3)o2)nc1 -6.64%
Cc1cccc(C)c1NC(=O)CSCCO 0.75%
Cc1cccc(C)c1NC(=O)CSCC(=O)O 4.91%
CCOC(=O)CSc1nc(-c2ccccc2)nc2ccc(C)cc12 2.78%
CC1CN(c2nc(-c3ccccc3)nc3ccccc23)CC(C)O1 (centres undefined) 4.44%
Cc1ccc(/C=c2\sc3nc(-c4ccco4)nn3c2=O)o1 42.2%
CCN(CC)c1ccc(/C=c2/sc3nnc(-c4ccccc4C)n3c2=O)cc1 9.78%
Cc1ccc(/C=c2\sc3nc(-c4cccs4)nn3c2=O)o1 79.6%
CCN(CC)c1ccc(/C=c2\sc3nnc(-c4ccccc4Cl)n3c2=O)cc1 1.48%
CCc1ccc(NC(=O)C(C)Nc2ccc(S(=O)(=O)NC(C)=O)cc2)cc1 (centres undefined) 3.98%
O=[N+]([O-])c1cccc(-c2nnn(C34CC5CC(CC(C5)C3)C4)n2)c1 -10.4%
COc1ccc(N(CC(=O)Nc2ccc3c(c2)OCO3)S(=O)(=O)c2ccc(C)cc2)cc1OC -12.9%
COc1ccc(C(=O)CC2OC(=O)c3c2ccc(OC)c3OC)cc1 (centres undefined) 9.31%
COc1ccc2c(c1OC)C(=O)OC2CC(=O)c1ccc(O)cc1 (centres undefined) 14.4%
CC(C)n1cc(/C=C2\NC(=O)N(c3cccc(Cl)c3)C2=O)c2ccccc21 -7.4%
O=C(O)Cn1cc(/C=C2\SC(=O)N(c3ccccc3)C2=O)c2ccccc21 15%
CCOc1ccc(Nc2cc(=O)oc3ccccc23)cc1 4.7%
Cc1cccc(N2CCN(S(=O)(=O)c3ccc4c(c3)CCN4C(=O)CCC(=O)O)CC2C)c1 (centres undefined) -2.93%
CCN(CC)C(=O)CSc1nnnn1-c1ccc(F)c(Cl)c1 -1.03%
Cc1ccc(NC(N)=S)cc1 18.7%
CNC(=S)Nc1ccc(C)cc1 3.68%
O=C(CN1C(=O)C2C3C=CC(C3)C2C1=O)Nc1ccc2nccnc2c1 (centres undefined) 1.82%
Cc1cc(C=C2C(=O)c3ccccc3C2=O)c(C)n1-c1ccc(C(=O)O)cc1 18.3%
Cc1cc(C=C2C(=O)c3ccccc3C2=O)c(C)n1-c1ccccc1 -3.81%
Cn1c(=O)cc(OCCCC(=O)NCCC2=CCCCC2)c2ccccc21 -10.7%
C=CCn1cccc(C(=O)Nc2ccc(OC)cc2OC)c1=O 21.4%
COC(=O)COc1cccc2c(=O)n(CC(=O)N3CCCCC3)ccc12 12.9%
COC(=O)COc1cccc2c(=O)n(CC(=O)N3CCC(C)CC3)ccc12 -7.98%
CCOC(=O)COc1cccc2c(=O)n(CC(=O)N3CCC(C)CC3)ccc12 3.95%
COc1cccc2c(=O)n(CC(=O)N3CCCCC3)ccc12 33.4%
COc1ccccc1/C=C(\NC(=O)c1ccc(OC)c(OC)c1)C(=O)Nc1cccc([N+](=O)[O-])c1 -33.9%
Cc1ccc(-c2cc(C(=O)NCc3ccco3)no2)cc1 -5.12%
COc1cc(SC)ccc1C(=O)NCCN1CCOCC1 -0.03%
O=C(c1cccc(NS(=O)(=O)c2cccc(F)c2)c1)N1CCN(c2ccccc2)CC1 -9.4%
Cn1c(SCC(=O)Nc2ccc(N3CCOCC3)cc2)nnc1-c1ccccc1 -0.5%
COc1ccc(/C=N\N=C2/SC(CC(=O)O)C(=O)N2c2ccc(O)cc2)cc1 (centres undefined) 45.6%
COc1ccc(/C=N/N=C2\SC(CC(=O)O)C(=O)N2c2ccccc2)cc1 (centres undefined) 33.9%
Cc1ccc2cc(C)c3nnc(SCC(=O)N4CCCc5ccccc54)n3c2c1C 1.13%
Cc1cc(C(=O)CN2C(=O)NC3(CCCc4ccccc43)C2=O)c(C)n1Cc1ccccc1 (centres undefined) 7.63%
CCOc1ccccc1NC(=O)NC1(C(=O)N2CCN3CCCC3C2)CCCCC1 (centres undefined) 20.5%
CCn1c(SCC(=O)O)nnc1-c1ccccc1 -5.68%
Cc1cc(SCC(=O)c2ccc(O)c(O)c2)n2nc(C)c(-c3ccccc3)c2n1 16.1%
Cn1cnnc1SCC(=O)c1ccc(O)c(O)c1 38.8%
O=C(CSc1nc2ccccc2n1CCc1ccccc1)c1ccc(O)c(O)c1 -0.72%
CCn1c(SCC(=O)OC)nnc1-c1ccc(C)cc1 3.28%
CCn1c(SCC(=O)c2ccc(C)cc2)nnc1-c1ccncc1 3.05%
CCn1c(SCC(=O)c2ccccc2)nnc1-c1cccnc1 14.5%
Cc1cc(SCC(=O)c2ccc(O)c(O)c2)nc2ccccc12 36.2%
Cc1ccc2cc(CN(CC3CCCO3)S(=O)(=O)c3cccc4nsnc34)c(=O)[nH]c2c1 (centres undefined) -1.29%
O=C(COC(=O)c1ccc[nH]c1=O)NCC1CCCO1 (centres undefined) -1.42%
Cc1ccc(S(=O)(=O)N2CCN(CC(=O)NC3CCCc4ccccc43)CC2)c(C)c1 (centres undefined) 5.05%
CC(NC(=O)C(C)N1C(=O)C2C3CC(C(Br)C3Br)C2C1=O)c1ccccc1 (centres undefined) 10.6%
C=CCOC(=O)C1=C(C)Nc2ncnn2C1c1cc(Br)ccc1F (centres undefined) -2.3%
Cc1ccc(CSc2nnc(SCC(=O)N/N=C/C=C/c3ccccc3[N+](=O)[O-])s2)cc1 5.78%
S=c1[nH]nc(-c2ccccn2)n1/N=C/c1ccco1 0.92%
CCOc1ccc(C(=O)CN2CCN(S(=O)(=O)c3ccc(Br)cc3)CC2)cc1 41.1%
CCOc1ccc(C(=O)CN2CCN(S(=O)(=O)c3ccc(F)cc3)CC2)cc1 26.6%
CC(C)[C@H](NS(=O)(=O)c1ccc2c(c1)OCCO2)C(=O)OCC(=O)Nc1ccccc1Cl 9.34%
CC(=O)Nc1ccc(NS(=O)(=O)c2cc([N+](=O)[O-])ccc2C)cc1 1.99%
Cc1ccc(C)c(NC(=O)c2ccccc2NS(=O)(=O)c2cc([N+](=O)[O-])ccc2C)c1 31.8%
CCN(CC)CCN(C(=O)c1ccc2c(c1)CCCC2)c1nc2ccc(F)cc2s1 -4.78%
c1ccc(CCNc2nc(-c3ccncc3)nc3ccccc23)cc1 11.8%
CC(C)OC(=O)c1c(-c2ccc(C(C)C)cc2)csc1NC(=O)C1CCCO1 (centres undefined) 16.2%
CCOC(=O)c1c(-c2ccc(OC)c(OC)c2)csc1NC(=O)C1CCCO1 (centres undefined) -3.98%
CCOC(=O)c1c(-c2ccccc2)csc1NC(=O)C1CCCO1 (centres undefined) 17.1%
CCc1ccc(-c2csc(NC(=O)C3CCCO3)c2C(=O)OC(C)C)cc1 (centres undefined) 57.8%
COC(=O)c1c(-c2cccc(C)c2)csc1NC(=O)C1CCCO1 (centres undefined) -0.44%
COC(=O)c1c(-c2ccccc2)csc1NC(=O)c1ccco1 4.09%
Cc1ccsc1C(=O)NNC(=O)C1CC=CCC1C(=O)O (centres undefined) 28%
COC(=O)c1sccc1NC(=O)C1CC=CCC1C(=O)O (centres undefined) 36.4%
COc1ccc(NC(=O)C2=C(C)NC(=O)NC2c2cccs2)c(OC)c1 (centres undefined) 2.25%
COc1ccc(OCC(=O)OC2CCCN(C)C2)cc1 (centres undefined) 3.48%
Cc1c(-c2ccc(Cl)cc2)oc(=O)c2c(N)n(-c3ccccc3)nc12 -7.58%
CCN(c1ccccc1)S(=O)(=O)c1cc(C(=O)OC(C)C(=O)Nc2ccc3c(c2)OCCO3)ccc1C (centres undefined) -0.98%
Cn1c(SCC(=O)NCCN2C(=O)CSC2=O)nnc1-c1ccccc1 -14.5%
Cc1cc(C)c(-c2c(O)c3cnn(-c4ccccc4)c3[nH]c2=O)c(C)c1 13.5%
Cc1ccc(CC(=O)N2CCOCC2)cc1 0.85%
Cc1ccc2ccccc2[n+]1CCCS(=O)(=O)[O-] 7.83%
CCOC(=O)c1c(-c2ccc(F)cc2)csc1NC(=O)C1CC=CCC1C(=O)O (centres undefined) 3.77%
COC(=O)c1c(-c2ccccc2)csc1NC(=O)C1CC=CCC1C(=O)O (centres undefined) 6.75%
CCOC(=O)c1c(-c2cccc([N+](=O)[O-])c2)csc1NC(=O)C1CCCCC1 -7.16%
CCOC(=O)c1c(-c2ccc(C)cc2)csc1NC(=O)C1CCCO1 (centres undefined) -4.23%
CCOC(=O)c1c(-c2cccc([N+](=O)[O-])c2)csc1NC(=O)C1CC1 -5.68%
COC(=O)c1c(-c2ccc(C)cc2)csc1NC(=S)NC(=O)c1ccc(F)cc1 -17.5%
